Pyk2 oligo antag = antagonists of Pyk2 self-association, primary screen, Q293 cells, FERM NanoBiT luminescence, HTS; Protein-tyrosine kinase 2-beta (Homo sapiens), Q14289; hits give low values; z-score (the deposit names both 25 µM and 10 µM); 99,000 tested, 0.83% active;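 active = Z-score of -3 or lower, scaled per plate to the spread of control and sample wells; inactive = z-score above -3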;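 also: negative z-score means lost luminescence so less FERM oligomerization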
Ec RNAP inh = E. coli RNAP inhibitors, biochemical; DNA-directed RNA polymerase subunit beta (Escherichia coli (strain K12)), P0A8V2; E. coli RNA polymerase, fluorescence transcription assay; inhibition, %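 (tested at 10 µM)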; 62,000 tested, 0.2% active; in the data active = inhibition above about 20%;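 also: 0% = enzyme without compound and 100% = no enzyme blank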
Mac1 fbg enh = enhancers of CD11b/CD18 adhesion to fibrinogen, primary screen, K562 cells, luminescence; Integrin beta-2 (Homo sapiens) + Integrin alpha-M (Homo sapiens), P05107+P11215; activation, % at 10 µM; 93,000 tested, 0.07% active; ATPlite luminescence;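 active = 10 µM primary screen giving 50% or more activity, confirmed by 40% or more on retest at that dose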
Cav3 T inh = Cav3.2 calcium influx blockers – cell-based, Fluo-4 calcium fluorescence, FDSS, MLSMR library, primary screen; Voltage-dependent T-type calcium channel subunit alpha-1H (Homo sapiens), O95180; Cav3.2-expressing cells; hits give low values; B-score at 10 µM; 100,000 tested, 4% active; AID 449739, 2010;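 active = single-dose well whose peak fluorescence ratio is a statistical outlier from its plate by either plate-standardised score or position-corrected B-score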
CD11b adhes inh = inhibitors of CD11b/CD18 adhesion to fibrinogen, primary screen, K562 cells, luminescence; Integrin beta-2 (Homo sapiens) + Integrin alpha-M (Homo sapiens), P05107+P11215; ATPlite luminescence; Mn2+ added to activate the integrin; inhibition, % at 10 µM; 93,000 tested, 0.54% active; AID 1497, 2009;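 active = primary inhibition of 50% or more at 10 µM, then 40% or more on retest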
Numbers without * were called inactive. A selection: hits, their analogues and other compounds. The true share with any hit is near 4.2%.

`COc1ccc(C2Nc3ccccc3C(=O)N2Cc2ccco2)cc1CN1C(=O)c2ccccc2C1=O` (configuration not stated) gave Pyk2 oligo antag -1.92, Mac1 fbg enh 6.2, Cav3 T inh -0.0376 and CD11b adhes inh 1.5.
For CCCC1(CCC)NC(=O)N(CC(=O)Nc2cccc(OC)c2)C1=O the results were Pyk2 oligo antag -0.3, Ec RNAP inh 40.4*, Mac1 fbg enh -3.4, Cav3 T inh 0.0642 and CD11b adhes inh 0.3.
Screening Cc1ccc(N(C)C(=O)N2CCN(S(=O)(=O)c3c(C)cc(C)cc3C)CC2)cc1 returned Pyk2 oligo antag -2.1, Mac1 fbg enh -0.8, Cav3 T inh -6.01* and CD11b adhes inh -23.0.
O=C(Nc1cc(Cl)ccc1O)c1snnc1-c1ccccc1 was read as Pyk2 oligo antag -2.45 and Cav3 T inh -0.186.
For N#C/C(C(=O)N1CCOCC1)=C1/SC(Cc2ccccc2)C(=O)N1c1ccccc1 (configuration not stated) the results were Pyk2 oligo antag 0.16, Ec RNAP inh 7.9, Mac1 fbg enh -1.4, Cav3 T inh -0.453 and CD11b adhes inh -7.6.
For O=C(c1cc2sccc2n1Cc1ccccc1)N1CCN(c2nc3ccccc3s2)CC1 the results were Pyk2 oligo antag -1.09 and Cav3 T inh -7.1*.
`O=[N+]([O-])c1cccc(-c2nc(-c3cccs3)c(-c3cccs3)[nH]2)c1` gave Pyk2 oligo antag -2.31 and Cav3 T inh 0.0535.
Screening c1ccc(CSc2nnnn2-c2ccc3c(c2)OCCO3)nc1 returned Pyk2 oligo antag -0.55, Mac1 fbg enh -0.3, Cav3 T inh 1.53 and CD11b adhes inh 9.8.
For CCCCOP(=O)(OCCCC)C(Nc1ccccc1)c1ccc2c(c1)OCO2 (configuration not stated) the results were Mac1 fbg enh 3.8 and CD11b adhes inh -0.3.
CCc1nc(C)cn1S(=O)(=O)c1cc(C)c(OC)c(C)c1C was read as Pyk2 oligo antag 0.71, Mac1 fbg enh 2.9, Cav3 T inh 0.326 and CD11b adhes inh 79.9*.
N#C/C(=C\c1ccc(-c2ccc([N+](=O)[O-])cc2Br)o1)C(=O)N1CCN(c2ccccc2)CC1 was read as Mac1 fbg enh 42.6 and CD11b adhes inh -12.9.
O=C(c1ccc(Cl)s1)N1CCc2ccccc21 was read as Pyk2 oligo antag -0.77, Ec RNAP inh -0.3, Mac1 fbg enh -3.3, Cav3 T inh -0.275 and CD11b adhes inh -5.5.
For C[C@@H]1CCC[C@@]2(O[C@@H](CCO)C[C@H](O)[C@H]2O)O1 the results were Cav3 T inh 0.0745.
For N#CC1=C(N)NC(SCC(=O)Nc2ccc(Br)cc2)=C(C#N)C12CCCCC2 the results were Pyk2 oligo antag -1.64, Mac1 fbg enh -8.7, Cav3 T inh -6.5* and CD11b adhes inh 82.6*.
For Cc1ccc(C2C(C=Nc3c(C)n(C)n(-c4ccccc4)c3=O)=C(c3ccccc3)Oc3ccccc32)cc1 (configuration not stated) the results were Pyk2 oligo antag -0.42 and Cav3 T inh -1.13.
Screening Cc1cc(F)ccc1NCC(=O)Nc1ccccc1Br returned Mac1 fbg enh 3.9 and CD11b adhes inh 2.5.
For O=C(CSc1ccccc1)NCc1ccco1 the results were Pyk2 oligo antag 1.17 and Cav3 T inh 0.849.
CN(c1ccccc1)S(=O)(=O)c1ccc(C(=O)Nc2nnc(-c3ccc(F)cc3)o2)cc1 was read as Ec RNAP inh 2.1, Mac1 fbg enh 3.9, Cav3 T inh -7.52* and CD11b adhes inh -23.8.
COc1cc(O)c(C(CC(=O)N2CCOCC2)c2cc(OC)c(OC)c(OC)c2)c(OC)c1 (configuration not stated) was read as Cav3 T inh 0.733.
`CCCCc1sc(-c2c(C#N)c(N)nc3c2CCCCC3)cc1[N+](=O)[O-]` gave Pyk2 oligo antag -2.24, Mac1 fbg enh -1.8, Cav3 T inh -4.81* and CD11b adhes inh 13.5.
For O=C(/C=N/O)NCc1ccncc1 the results were Pyk2 oligo antag -0.03, Ec RNAP inh 2.8, Mac1 fbg enh -0.2, Cav3 T inh -7.99* and CD11b adhes inh -30.6.
